# Measurements reported in PubChem BioAssay AID504444 (National Center for Advancing Translational Sciences (NCATS), 2011).
# Values joined by “and” are separate entries in the source; they are usually repeats but may differ in a detail not shown here. Equal entries are not always repeated. Screen size: about 360,000 compounds; about 7,500 (2.1%) were called active. Roughly 20% stayed inconclusive and do not appear here. The call rests on the fitted dose curve; in most records, active means well fitted inhibition curve with a large enough effect; inconclusive means small, poorly fitted or top-dose-only effect, or effect the other way; inactive means flat fitted curve, though single readings scatter. Only a selection was taken, and actives are over-represented in it overall.
# Assay: Nrf2 qHTS screen for inhibitors; further: nearly all actives have a fitted effect of over 60% in size
# Details: A549 ARE-Fluc reporter, luciferase luminescence, 18-24 h; series mostly up to 46 µM; activity change, negative = inhibition: at the top concentration
# Procedure, shortened: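 A549 ARE_Fluc cells (5000/well, 5% FBS OPTI-MEM) pre-incubated 2 h, then treated with compounds 18-24 h at 37C/5% CO2 in concentration-response. CellTiter-Fluor viability read first; BugLite luciferase luminescence after 15 min at room temperature gives Nrf2 activity.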
# On the % scale 0 is the no-effect control and ±100 the full control effect; potency means the concentration at half of the fitted maximal effect.
SMILES,"activity change, negative = inhibition",Potency
CC(C)N(C(=O)[C@H]1C[C@H](CC(=O)NCCC2=CCCCC2)C(=O)N2CCc3c([nH]c4cc(CCC(=O)N(C)C)ccc34)[C@]12C)C(C)C,5.78% (inactive),–
CC[C@]12c3[nH]c4ccc(Cl)cc4c3CCN1C(=O)[C@@H](CC(=O)NCCN1CCOCC1)C[C@@H]2C(=O)N1CCN(C(=O)C2CC2)CC1,14.3% (inactive),–
CCCCCCn1c(CN2CCCCC2)nc2c1c(=O)n(C)c(=O)n2C,5.48% (inactive),–
CC1=CC(C)(C)N(C(=O)CSc2nccn2C)c2cc(C)ccc21,0.891% (inactive),–
Cc1ccc(C)c(OCC(=O)Nc2sc3c(c2C#N)CCCC3)c1C,3.03% (inactive),–
Cc1cccc(N=C2NN=C(c3c[nH]c4ccccc34)CS2)c1,9.67% (inactive),–
CN(C)c1nc(N)nc(Cn2nnc(-c3ccc(C(F)(F)F)cc3)n2)n1,0.318% (inactive),–
C=CCn1c(=O)c2ccccc2n2c(SCC(=O)N3CCCc4ccccc43)nnc12,-0.965% (inactive),–
Cc1ccc(CNC(=O)Cn2cnc3c(NCc4ccccc4)ncnc32)o1,-7.86% (inactive),–
NS(=O)(=O)c1ccc(CCNC(=O)CNC(=O)Cc2ccccc2)cc1,4.33% (inactive),–
Cc1oc2c(F)c(F)c(F)c(F)c2c1S(=O)(=O)Nc1cccc(C(F)(F)F)c1,–,8.2 µM (active)
Cc1ccc(CNC(=O)c2cc(-c3ccccc3C)n(CC3CC(c4cccc([N+](=O)[O-])c4)=NO3)n2)cc1 (stereo not given),-13.2% (inactive),–
COc1ccc(C2Nc3ccc(NC(=O)COC(C)=O)cc3C(=O)N2Cc2ccccc2)cc1COc1ccc(NC(C)=O)cc1 (stereo not given),-7.8% (inactive),–
Cc1cc(N)n(-c2ccc(S(=O)(=O)N3CCCC3)cc2[N+](=O)[O-])n1,5.75% (inactive),–
O=C(N/N=C/c1ccccn1)c1cccc(NC(=O)c2ccc(Cl)cc2)c1,–,23.1 µM (active)
O=C(Nc1nnc(-c2ccco2)o1)c1ccc(S(=O)(=O)N2CCOCC2)cc1,-9.34% (inactive),–
CCn1nnc2cc(C(=O)Nc3ccc(C(=O)OC(C)C)cc3)ccc21,-0.376% (inactive),–
Cc1ccc(CNc2ncnc3cc(-c4ccc5c(c4)OCO5)ccc23)o1,4.57% (inactive),–
CCSc1nnc(NC(=O)c2cc(=O)c3cc(C)c(C)cc3o2)s1,-0.281% (inactive),–
Cc1cccc(NS(=O)(=O)c2ccc([N+](=O)[O-])cc2)n1,-10.5% (inactive),–
CCC(=O)Nc1nc2ccccc2n1Cc1ccccc1C,-17.9% (inactive),–
O=C(CCS(=O)(=O)c1ccc2c(c1)NC(=O)CO2)Nc1cccc(C(F)(F)F)c1,2.09% (inactive),–
C=CC(=O)Nc1ccc(Nc2ccnc(Nc3ccc(N4CCN(C)CC4)cc3)n2)cc1,–,14.6 µM (active)
O=C(N[C@H]1C/C=C\C(c2ccc(F)cc2)N(Cc2ccccc2)C(=O)C1)OCC1c2ccccc2-c2ccccc21 (stereo not given in full),4.03% (inactive),–
CCNS(=O)(=O)c1ccc(CCC(=O)N2CCN(c3cc(Cl)ccc3C)CC2)cc1,–,8.2 µM (active)

SMILES,"activity change, negative = inhibition",Potency
COc1cccc(C2C(C(=O)Nc3ccc(C)cc3C)=C(C)Nc3c(C(=O)Nc4ccccc4)cnn32)c1 (stereo not given),10.7% (inactive),–
O=C(c1ccc2c(=O)n(Cc3ccco3)c(=S)[nH]c2c1)N1CCCC1,-26.7% (inactive),–
O=C(C1CCCN(S(=O)(=O)c2ccccc2)C1)N1CCN(c2ccc(F)cc2)CC1 (stereo not given),–,23.1 µM (active)
COc1ccc(C2=Nn3c(nnc3-c3ccccc3O)SC2)cc1,-19.8% (inactive),–
O=C(Nc1ccc(C(=O)N2CCOCC2)cc1)Nc1cccc(C(F)(F)F)c1,-28.3% (inactive),–
CCN(CC)S(=O)(=O)c1ccc(N(C)Cc2ccc(C(F)(F)F)cc2)nc1,–,18.4 µM (active)
COC(=O)[C@]1(Cc2ccccc2)N[C@H](CN(C)S(=O)(=O)c2ccc(OC(F)(F)F)cc2)[C@@H]2C(=O)N(C)C(=O)[C@@H]21,-14.7% (inactive),–
COc1c(Cl)cc(C(=O)N(Cc2ccccc2F)C2CCS(=O)(=O)C2)cc1Cl (stereo not given),20.2% (inactive),–
CCOC(=O)C1=C(c2ccccc2)Nc2ncnn2C1c1ccc(Cl)cc1 (stereo not given),-3.16% (inactive),–
C=CCCC(=O)N1C[C@H]2CON(C)[C@H]2C[C@H]1c1cccc(Nc2ccccc2)c1,6.32% (inactive),–
COc1ccc(Cl)cc1NC(=O)CN(C)CC(=O)Nc1ccc2c(c1)OCO2,-16% (inactive),–
COc1cc(/C=C/C(=O)Nc2ccc(OC)c(S(=O)(=O)N3CCOCC3)c2)ccc1OCC#N,–,9.2 µM (active)
CC(C)c1ccc(C2CC(=O)N3CN(C4CCCCC4)CSC3=C2C#N)cc1 (stereo not given),-16.3% (inactive),–
O=C(CCc1ccccc1)NNC(=O)c1ccc(Br)cc1,3.41% (inactive),–
COC(=O)c1ccc(C2CC(=O)Nc3cc(OC)c(OC)cc32)cc1 (stereo not given),-22.5% (inactive),–
COc1ccc(-c2cc(NCc3ccc(F)cc3)n3cnnc3n2)cc1,-20.5% (inactive),–
COC(=O)Cc1c(-c2[nH]c3ccccc3c2CC(=O)OC)[nH]c2ccccc12,5.69% (inactive),–
O=C(CNS(=O)(=O)c1ccccc1)N1CCN(C(=O)c2ccco2)CC1,12.4% (inactive),–
CC(C)(C)OC(=O)N(Cc1ccccc1)Cc1ccc(OCc2cccc(NC(=O)c3ccccc3)c2)cc1,-19.1% (inactive),–
Cc1cc2c(cc1C)NC1(C[C@H]3CCC(=O)N4CC[C@@H](C1)[C@@H]34)C(=NC(C)(C)CC(C)(C)C)N2 (stereo not given in full),-23.5% (inactive),–
Cc1cc(N2CCCC2)ccc1NC(=O)COc1ccc(Cl)cc1,-11.4% (inactive),–
Cc1ccccc1NC(=O)c1ccccc1NS(=O)(=O)c1cccc2cccnc12,-4.28% (inactive),–
Oc1ccc(Cl)cc1C1C=C(c2ccc3c(c2)OCO3)NC(c2ccc(F)c(Br)c2)N1 (stereo not given),-10.6% (inactive),–
CCCS(=O)(=O)N1CCCC(C(=O)N2CCN(c3ccccc3)CC2)C1 (stereo not given),7.07% (inactive),–
COc1ccc2ccccc2c1/C=N/NC(=O)c1cc(C)[nH]n1,10.1% (inactive),–

SMILES,"activity change, negative = inhibition",Potency
CCOC(=O)c1cnc(SCc2nc(N)nc(Nc3ccc(OC)cc3)n2)nc1N,-25.3% (inactive),–
Cc1cc(C(=O)NC2CCCc3c2cnn3-c2cccc(C)c2C)c(C)o1 (stereo not given),–,3.66 µM (active)
COc1ccc(NC(=O)COC(=O)CNC(=O)C2CCCCC2)cc1,–,inactive
O=C(Cc1ccc(NC(=O)C2CCCN(C(=O)CCc3ccccc3)C2)cc1)Nc1ccc(C(=O)N2CCOCC2)cc1 (stereo not given),2% (inactive),–
CCOc1ccc(S(=O)(=O)Nc2ccc3oc4c(c3c2)CC(C)CC4)cc1 (stereo not given),-27.3% (inactive),–
CCCN(CC(=O)Nc1ccccc1C)C(=O)c1cc(=O)[nH]c2ccccc12,11.2% (inactive),–
O=C(Nc1ccc(Cl)cc1)c1cccc(OC(=S)N2CCOCC2)c1,–,23.1 µM (active)
O=C1/C(=C\c2ccc(O)cc2)CCC1CNc1ccc(Cl)cc1 (stereo not given),7.1% (inactive),–
Cc1nnc(SCC(=O)N2CCN(c3ccccc3)CC2)n1-c1ccccc1,-13.8% (inactive),–
COc1ccccc1OCCNc1cc(N2CCOCC2)ccc1[N+](=O)[O-],-5.26% (inactive),–
Cc1nn(Cc2ccc(F)cc2)c(C)c1NC(=O)c1cc(CC(C)C)on1,–,20.6 µM (active)
CCNC(=O)c1ccc(OCC(=O)Nc2ccc(F)cc2)c(OC)c1,8.83% (inactive),–
O=C(NCC1(N2CCCCC2)CCCCC1)c1cccc(S(=O)(=O)Nc2ccccc2Cl)c1,-12.6% (inactive),–
CSc1nc(-c2ccccc2)nc(C(Cl)Cl)n1,–,23.1 µM (active)
Cc1ccc(S(=O)(=O)N2CCN(c3ncnc4ccccc34)CC2)cc1,–,2.31 µM (active) and 8.2 µM (active)
Cc1ccc(N2C(=O)N3[C@@H]4c5ccccc5OC[C@@H]4[C@@H](c4ccccc4)[C@@]3(C)C2=O)cc1,1.3% (inactive),–
CCCCN1CC(c2nc3ccccc3n2CCCCOc2ccc(C)cc2C)CC1=O (stereo not given),-17.4% (inactive),–
CCCCn1c(SCC(=O)N2CCC(C(=O)OCC)CC2)nc2cc(S(N)(=O)=O)ccc21,-3.7% (inactive),–
O=C(C[C@@H]1C/C=C\CCC(=O)OC[C@@H]2CCCN2C1=O)NCCO,-13.3% (inactive),–
COC(=O)CN1C(=O)CSc2ccc(S(=O)(=O)Nc3cc(C)ccc3C)cc21,10.2% (inactive),–
COc1ccc(C(CNC(=O)c2ccc(S(=O)(=O)Nc3ccccc3C)cc2)N2CCOCC2)cc1 (stereo not given),-17.9% (inactive),–
O=C(Cc1ccc(Br)cc1)N1CCN(c2ccccn2)CC1,-16.2% (inactive),–
O=C(NCCc1ccco1)c1ccc(OCc2cn3ccccc3n2)cc1,23.3% (inactive),–
CCOc1cccc2c1N[C@@H](c1ccc(C(=O)O)cc1)[C@H]1CC=C[C@@H]21,4.95% (inactive),–
COCCNC(=O)Cn1cc(C(=O)c2cccs2)c2ccccc21,3.92% (inactive),–

SMILES,"activity change, negative = inhibition",Potency
COc1ccc(NC(=O)NC(C)c2c(-n3cccc3)sc(C)c2C)cc1OC (stereo not given),–,20.6 µM (active)
COc1cccc2oc(CCc3ccccc3)cc(=O)c12,16.4% (inactive),–
Cc1ccc(S(=O)(=O)c2nc(-c3cccs3)oc2N2CCCCC2)cc1,-22% (inactive),–
C=CCC[C@@H](Cc1ccc(F)cc1)C(=O)OC[C@H](Cc1c[nH]c2ccccc12)NC(=O)[C@@H](CC=C)CC(=O)N(CCO)Cc1ccccc1,–,20.6 µM (active)
CC(OC(=O)c1cc2ccccc2[nH]1)C(=O)N(C)c1ccccc1 (stereo not given),-3.45% (inactive),–
Cn1c(SCC(=O)N2CCCc3ccccc32)nc2ccccc2c1=O,–,18.4 µM (active)
CCOc1ccc(S(=O)(=O)N2CCCCC2)cc1NC(=O)CN1CCCC1c1cccs1 (stereo not given),–,8.2 µM (active)
COc1ccc(C2NCCCC2c2ccccc2)cc1 (stereo not given),7.75% (inactive),–
O=[N+]([O-])c1cccc2ncccc12,-7.71% (inactive),–
O=S(=O)(Nc1ccccn1)c1ccc(Oc2ccccc2)cc1,-25.2% (inactive),–
S=C(NCC1CCCO1)N1CCN(c2ccc(Cl)c(Cl)c2)CC1 (stereo not given),–,14.6 µM (active)
COc1ccc(C(CNC(=O)c2cccc(S(=O)(=O)Nc3ccccc3Cl)c2)N2CCOCC2)cc1 (stereo not given),–,18.4 µM (active)
Cc1ccc(SCC(=O)N2CCN(c3ccc(F)cc3)CC2)cc1,-9.47% (inactive),–
Cc1cccc(C(CC(=O)NCC2(c3ccccc3)CCCC2)c2ccccc2)c1O (stereo not given),–,14.6 µM (active)
O=C(NC1CCCC1)C(=O)c1c[nH]c2ccccc12,19.9% (inactive),–
Cc1ccc(S(=O)(=O)c2cn(Cc3ccccc3)c3cc(N4CCCC4)c(F)cc3c2=O)c(C)c1,-14.6% (inactive),–
C/C(=N\OCC(=O)O)c1ccc(Cl)cc1,1.65% (inactive),–
CC1CCCCC1NC(=O)/C(C#N)=C/C=C/c1ccccc1[N+](=O)[O-] (stereo not given),–,16.4 µM (active)
COc1ccc(S(=O)(=O)N2C[C@H]3CON(C)[C@H]3C[C@H]2c2cccc(Br)c2)cc1,-18.2% (inactive),–
COc1ccccc1CNC(=O)C1CCN(S(=O)(=O)c2ccc3c(c2)CC(C)N3C(=O)C2CC2)CC1 (stereo not given),8.44% (inactive),–
COc1ccc(C2(c3ccc(OC)cc3)NC(=O)N(CC(=O)Nc3cc(C)on3)C2=O)cc1,2.89% (inactive),–
COc1ccc(NC(=O)CN(C)CC(=O)Nc2cccc(C(F)(F)F)c2)cc1,-28.1% (inactive),–
CC(C)NC(=O)C1CCC(Cn2c(=O)c3sccc3n(Cc3ccc(F)cc3)c2=O)CC1 (stereo not given),13.5% (inactive),–
CCOc1cc(C(=O)N(Cc2ccccc2)c2ccc(C)cc2)ccc1OCC(=O)N1CCOCC1,-7.76% (inactive),–
Cc1ccc(O)c(NC(=O)c2cc(-c3ccc(F)cc3)no2)c1,12.9% (inactive),–
